Screening data deposited in PubChem BioAssay by National Center for Advancing Translational Sciences (NCATS).
Most compounds without a hit are left out; they make up all but 14% or so of the library.
MARV entry inh: qHTS for inhibitors of binding or entry into cells for Marburg Virus; Marburg virus pseudotyped entry inhibition, cell reporter; 300,000 compounds, 1.8% hits; AID 540276, 2011; Potency, µM (series often up to 37.8 µM), without a hit: top-dose activity change, negative = inhibition, actives largely listed as inhibitors; calls by dose curve; tested in HEK293 cells; note: potency is the fitted concentration of half-maximal effect
Pf growth 96h: Primary qHTS for delayed death inhibitors of the malarial parasite plastid, 96 hour incubation; Potency, µM (highest dose often 28.7 µM), for the others: at the highest dose activity change, negative = inhibition, hits mostly inhibitors; 320,000 compounds, 6.9% hits; P. falciparum luciferase reporter growth, 96 h; note: potency is the fitted concentration of half-maximal effect
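Compounds incubated with erythrocytes infected by luciferase-expressing P. falciparum (2% hematocrit, 0.05% parasitemia final) for 96 hours, 37 C in 5% CO2. Growth inhibition scored as decreased luciferase luminescence.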
Pf growth 48h: Primary qHTS for delayed death inhibitors of the malarial parasite plastid, 48 hour incubation. P. falciparum luciferase growth in erythrocytes, 48 h. Potency, µM (top dose mostly 28.7 µM), inactives show at the top dose activity change, negative = inhibition, usual class: inhibitors. 310,000 compounds, 5.9% hits. AID 504832, 2011; note: potency is the fitted concentration of half-maximal effect
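Firefly luciferase activity from engineered P. falciparum reports growth; inhibitors lower the luminescent signal. Cultures contained 2% hematocrit erythrocytes at 0.1% final parasitemia.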
Lassa entry inh: qHTS for Inhibitors of binding or entry into cells for Lassa Virus. Lassa virus pseudotype entry inhibition, cell reporter. Potency, µM (series often up to 37.9 µM), inactives show top-dose activity change, negative = inhibition, usual class: inhibitors. 300,000 compounds, 1.2% hits; calls by dose curve; tested in HEK293 cells; note: potency is the fitted concentration of half-maximal effect; nearly all actives have a fitted effect of over 50% in size
HCMV inh: qHTS Assay for inhibitors of the human cytomegalovirus (HCMV); 410,000 compounds, 4.5% hits; AID 1259415, 2018; activity change, negative = inhibition, % at 57.5 µM; HFF cells, HCMV-luciferase reporter, 72 h; hits give low values; in the data active = activity change below about -60%; inconclusive = no clear call, values can overlap the other calls; inactive = above about -39%
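Steps: HFFs plated, 16 h 37C; compounds added; HCMV-luciferase added to MOI 1 PFU/cell; 72 h 37C; OneGlo reagent, 5 min room temperature; luminescence read, normalized to controls.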
HCV inh: qHTS Assay for Inhibitors of Hepatitis C Virus (HCV) | Huh7.5.1 HCVcc-Cre infection, luciferase reporter, 44 h | 340,000 compounds, 3.4% hits | Potency, µM (series often up to 41.8 µM), without a hit: at the top dose activity change, negative = inhibition, actives largely listed as inhibitors | AID 651820, 2012; note: potency is the fitted concentration of half-maximal effect
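Seed cells (1,000/well) for 4 h; treat with compound and infect with HCVcc-Cre, moi about 0.5. Incubate 44 h, then detect luciferase activity.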
The depositor's hits bear a star; u = inconclusive; x = not tested or not shown; ! = a repeat was not active; [ ] = dose if it differs, or a comment. Unless noted, calls come from the whole dose curve; as a rule, active = well fitted inhibition curve with a large enough effect; inconclusive = small, poorly fitted or top-dose-only effect, or another doubt; inactive = no such curve, though single readings can be large or run the other way. % is set by controls: 0 for no effect and ±100 for the full control effect.

SMILES	MARV entry inh	Pf growth 96h	Pf growth 48h	Lassa entry inh	HCMV inh	HCV inh
CC(C)Oc1ccc(CNC(=O)c2cnc3sc(N4CCCC4)nn3c2=O)cc1	x	x	x	u	-1.4	x
Cc1cccc(C)c1-c1ccc(CN2C(CC(C)C)C(=O)N(Cc3cn(CC4CCCCC4)nn3)CCS2(=O)=O)cc1 (stereo not drawn)	x	x	x	x	-100.3*	5.5%
CC1(Oc2ccc(CC#N)cc2)CCN(Cc2ccccc2OC(F)F)C1 (stereo not drawn)	x	x	x	x	-11.0	x
CCCCCCn1c(=O)[nH]c2c(c1=O)CCC2	5.6%[46.1 µM]	16.2%	4.3%	-14.7%[46.1 µM]	18.6	-5.1%
COc1ccc2nc(C)cc(SCC(=O)N/N=C/c3ccco3)c2c1	8.91µM*	93.6%	2.1%	x	-26.0	-26.6%
CC(C)(C)N1C(=O)c2ccc(C(=O)Nc3ccc(C(=O)O)cc3)cc2C1=O	x	9.28µM*	-1.8%	x	-34.0	14.9%
Cc1ccsc1CNC12CC3CC(CC(C3)C1)C2	u	0.828µM*	-15.6%	x	55.9	-0.1%
CCN1CCN(c2ccc(NC(=O)c3ccc(Cl)c(N4CCCC4=O)c3)cc2)CC1	15.6%[46.1 µM]	8.7%	7.9%	1.7%[46.1 µM]	20.5	6.1%
COc1ccc(-c2csc(N(CC3CCCO3)C(=O)c3ccc(C)cc3)n2)cc1 (stereo not drawn)	u	10.4µM*	5.22µM*	u	-18.7	u
COc1cc(NC(=O)c2nccn2C)cc(C(=O)Nc2cccc(C(F)(F)F)c2)c1	x	55.7%	-15.9%	x	25.5	2.51µM*
COc1ccc(-c2noc(N3CCN(c4cccc(C)c4C)CC3)n2)cc1OC	x	x	x	0.9%[46.1 µM]	-27.4	x
COc1ccc(CN2C(=O)N(c3ccc(C)cc3)C(=O)C2CC(=O)Nc2ccccc2)cc1OC (stereo not drawn)	-3.5%[46.1 µM]	x	x	-13.8%[46.1 µM]	20.0	x
Cc1ccccc1Nc1nn2c(=O)c3ccc(C(=O)NCc4cccs4)cc3nc2s1	x	x	x	u	-18.9	x
COc1ccc(OC)c(/C(O)=C/C(=O)C(=O)Nc2ccccc2OC)c1	-15.8%	14.7µM*	x	-11.5%	12.0	-12.5%
COCCn1c(C)cc(C(=O)COc2nc3ccccc3nc2C)c1C	u	u	-14.9%	-27.6%	-85.5*	u
COc1ccc(-c2nnc(SCC(=O)NCCc3ccccc3)nc2-c2ccc(OC)cc2)cc1	x	x	x	1.2%[46.1 µM]	7.9	x
CCc1ccccc1NC(=O)CNC(=O)c1ccc(S(=O)(=O)NCc2ccco2)cc1	x	x	x	x	-102.1*	x
COc1ccc2[nH]c3c(N4CCN(Cc5ccc6c(c5)OCO6)CC4)ncnc3c2c1	u	5.86µM*	4.15µM*	u	-26.2	u
CN1CCN(CCCNC(=O)c2ccc(/C=C3\Sc4ccccc4N(Cc4ccc(F)cc4)C3=O)cc2)CC1	x	u	u	x	-67.4*	u
CC12C=C(C=Cc3ccc(Br)cc3)C(C)(C1)C(c1ccc(Br)cc1)CC2=O (stereo not drawn)	-25.8%[14.2 µM]	x	x	11.5%[14.3 µM]	x	x
CC1CCCN(CCCNC(=O)c2cc3c(Cl)nc4ccccc4c3s2)C1 (stereo not drawn)	2.82µM*	u	u	u	-90.7*!	12.6µM*
COc1ccc(-c2csc(N(CCCN(C)C)C(=O)c3ccc(Br)cc3)n2)cc1	u	u	u	u	-62.1*	u
CC(NC(=O)c1ccccc1F)C(=O)O (stereo not drawn)	9.7%[46.1 µM]	0.0%	24.1%	-0.8%	36.3	6.3%
CS(=O)(=O)c1ccc(CNC(=O)C2(C(F)(F)F)C/C(=C\Cc3ccccc3)CCCO2)cc1 (stereo not drawn)	x	x	x	x	7.3	19.2%[8.37 µM]
CS(=O)(=O)c1cccc(C(=O)Nc2ccc(-c3nc4ccccc4[nH]3)cc2)c1	u	u	u	-15.1%[46.1 µM]	-65.1*	u
SMILES	MARV entry inh	Pf growth 96h	Pf growth 48h	Lassa entry inh	HCMV inh	HCV inh
CC(=O)OCC12CC(OC(=O)CC(C)C)C(C)=CC1OC1C(O)C(OC(C)=O)C2(C)C12CO2 (stereo not drawn)	u	x	x	u	-97.3*	x
COCCCN(C(C)=O)c1nc(-c2ccc(OC)cc2)cs1	u	0.0%	35.2%	10.3µM*	83.9	u
O=C(CSCC(=O)NC1CC1)Nc1ccc2ccccc2c1	12.7%	u	13.1µM*	-3.7%	28.7	27.7%
COc1ccc(Cl)cc1NC1=NCC(C)S1 (stereo not drawn)	21.5%	-9.2%	1.9%	2.1%	1.6	11.2µM*
Cc1ccc(Cl)cc1NC(=O)Nc1cccs1	10µM*	5.3%	u	-2.5%	u	1.5%
COc1ccc(-c2ccccc2)cc1NCc1ccccc1C	25.9%	u	68.0%	11.9%	-27.9	-15.4%
O=C(N/N=C/c1cn(-c2ccccc2)nc1-c1cc2ccccc2o1)c1ccncc1	u	-45.3%	-32.8%	u	78.7	u
CC1CCC(NC(=O)CCc2cn(Cc3ccccc3Cl)c3ccccc23)CC1 (stereo not drawn)	x	x	x	u	-14.3	x
Clc1ccc(-c2csc3ncnc(N4CCc5ccccc5C4)c23)cc1	9.9%	u	u	0.1%	-38.5	-5.2%
COc1cccc(CNC(=O)CCNS(=O)(=O)c2cccs2)c1	6.7%	1.17µM*	25.3%	8.3%	32.1	5.2%
CCN(CC)S(=O)(=O)c1cccc(NC(=O)CSc2nc3ccccc3[nH]2)c1	u	u	-17.8%	-22.1%[46.1 µM]	u	u
O=C(C[n+]1ccc(-c2ccccc2)cc1)Nc1ccc([N+](=O)[O-])cc1	x	50.3%	u	x	u	-25.1%
O=C(c1ccco1)N(CC1CCCO1)c1nc(-c2ccccc2)cs1 (stereo not drawn)	0.9%	x	u	-15.4%	-101.1*	u
CCN1CCN(c2ccc(S(=O)(=O)N3CCCCC3)cc2NC(=O)c2ccc([N+](=O)[O-])o2)CC1	u	8.28µM*	13.1µM*	u	-27.7	3.55µM*
CCCN(CC(=O)Nc1ccccc1OC)C(=O)C1CCCC1	-1.8%	-0.2%	3.7%	5.6%	-30.6	21.3%
Cc1ccc(NC(=O)COC(=O)c2ccc3c(c2)NC(=O)C2CCCN32)cc1 (stereo not drawn)	-21.7%	11.4%	10.4µM*	0.5%	56.1	10µM*
FC(F)(F)c1ccccc1Cc1c(-c2ccco2)nc2ccc(Cl)cn12	x	x	x	x	-109.9*	x
